Reference: PubChem BioAssay AID2676 (National Center for Advancing Translational Sciences (NCATS), 2010)
The campaign covered roughly 370,000 compounds. About 1,100 (0.3%) were called active. About 1% were inconclusive and are not listed. Calls follow the shape of the dose curve; as a rule, active = well fitted activation curve with a large enough effect; inconclusive = small, poorly fitted or top-dose-only effect; inactive = flat fitted curve, though single readings scatter. Only a selection was taken, and actives are over-represented in it overall.

These compounds were tested against Relaxin receptor 1 (Homo sapiens) (UniProt Q9HBX9) (assay: qHTS Assay for Agonists of the Relaxin Receptor RXFP1). Details: HEK293T-RXFP1 cAMP TR-FRET, 30 min; series mostly up to 57.5 µM; activation: at the top concentration.
Relaxin receptor 1 (Homo sapiens), sequence (Q9HBX9 whole entry, looked up): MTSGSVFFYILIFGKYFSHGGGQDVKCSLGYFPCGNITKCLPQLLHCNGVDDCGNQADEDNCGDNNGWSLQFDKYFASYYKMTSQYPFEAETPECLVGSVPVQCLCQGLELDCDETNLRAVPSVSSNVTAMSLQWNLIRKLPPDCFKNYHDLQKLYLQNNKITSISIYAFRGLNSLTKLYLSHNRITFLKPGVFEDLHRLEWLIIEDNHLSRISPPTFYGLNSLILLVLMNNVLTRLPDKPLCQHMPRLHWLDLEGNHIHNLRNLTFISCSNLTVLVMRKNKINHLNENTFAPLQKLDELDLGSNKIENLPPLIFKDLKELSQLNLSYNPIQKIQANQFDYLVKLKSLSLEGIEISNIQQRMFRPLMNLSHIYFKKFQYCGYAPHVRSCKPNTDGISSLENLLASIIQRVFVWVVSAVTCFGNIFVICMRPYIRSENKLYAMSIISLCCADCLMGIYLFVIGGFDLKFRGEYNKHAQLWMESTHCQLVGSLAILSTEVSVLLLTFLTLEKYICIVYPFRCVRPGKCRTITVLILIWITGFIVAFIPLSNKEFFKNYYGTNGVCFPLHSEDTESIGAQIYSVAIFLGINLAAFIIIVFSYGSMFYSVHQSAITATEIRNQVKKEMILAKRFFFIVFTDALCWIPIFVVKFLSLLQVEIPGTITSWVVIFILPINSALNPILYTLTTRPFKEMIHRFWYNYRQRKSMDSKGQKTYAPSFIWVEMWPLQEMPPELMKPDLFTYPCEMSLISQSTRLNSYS
Source text: NIH Chemical Genomics Center [NCGC] NIH Molecular Libraries Probe Production Centers Network [MLPCN] MLPCN Grant: R03 MH085705-01A1 Assay Submitter (PI): Alexander Agoulnik NCGC Assay Overview: The relaxin hormone is involved in the variety of biological functions in normal tissues and diseases. The role of relaxin is well-established in female reproduction and parturition, mammary gland and endometrial development, maintenance of myometrial quiescence during pregnancy. Relaxin signaling through its G protein-coupled receptor (GPCR) RXFP1 results in ECM remodeling through regulation of collagen deposition, cell invasiveness, proliferation and overall tissue homeostasis. […] Recombinant human relaxin (rhRlx) is currently being tested in clinical trials as a protective agent in congestive heart failure, in treating severe preeclampsia, and as an anti-fibrotic agent in systemic sclerosis. Upon relaxin binding RXFP1 activation leads to the activation of adenylate cyclase (AC) via Gs. cAMP will activate PKA, which phosphorylates many signaling proteins. Thus, detection of cAMP increase is an easy and reliable indication of relaxin receptor activation. To screen for agonists of the relaxin receptor, a HEK293T cell line stably transfected with RXFP1 was used. RXFP1 activation was assayed by changes in cAMP levels as detected with a time-resolved fluorescence energy transfer (TR-FRET) cAMP detection kit.
NCGC Assay Protocol Summary: This is a cell-based assay for cAMP second messenger response to screen for agonists of the RXFP1 receptor. The assay was conducted in the presence of a PDE4 inhibitor (Ro 20174). The cells were lysed and the cAMP levels were measured with a TR-FRET cAMP kit. Presence of cAMP in the cell lysate disrupts binding between the cryptate-labeled anti-cAMP and d2-labeled cAMP pair, leading to a decrease in the TR-FRET signal. Data were normalized to the controls for basal activity (buffer only) and 100% activity (29 nM porcine relaxin). The EC50 values were determined from concentration-response data modeled with the standard Hill equation 1536-well assay protocol for the HEK293 RXFP1 cAMP assay: (1) Add 3 ul HEK293 RXFP1 cell culture. 2000 cells/well in DMEM/F12, 10% FBS, 1x Pen/Strep (dispensed offline with MultiDrop Combi). (2) Incubate 16-24 hr at 37C, 5% CO2. (3) Add 1 ul 400uM Ro20174 in DPBS, 0.05% BSA, 0.005% Tween 20. (3) Add 23 nl compounds in DMSO solution. Final concentration was 0.5 - 58 uM. (4) Incubate 30 min at 37C, 5% CO2. (5) Add 1 ul cAMP-d2 in lysis buffer (HTRF cAMP HiRange kit, CisBio). (6) Add 1 ul anti-cAMP antibody-cryptate in lysis buffer (HTRF cAMP HiRange kit, CisBio). (7) Incubate 30 min at room temperature. (6) Detect the assay plate in a ViewLux plate reader (PerkinElmer) with Ex=320 nm, Em1=615 nm and Em2=665 nm. Keywords: relaxin, RXFP1, RXFP2, G-protein coupled receptor, cAMP, agonist, high throughput screening, MLSMR, MLSCN, NIH Roadmap, qHTS and NCGC
% is scaled to controls: 0 for no effect and ±100 for the full control effect; potency is read from the fitted curve at half-maximal effect.
Also: nearly all actives have a fitted effect of over 60% in size.

activation, inactive:
Cc1cnc(NC(=O)Cn2cnc3c2c(=O)n(C)c(=O)n3C)s1 15.8%
CC1=C(C(=O)N2CCN(c3cccc(C(F)(F)F)c3)CC2)C2(CCCCC2)OC1=O -0.574%
COc1ccccc1-c1nnc(SCC(N)=O)o1 11.1%
O=C(c1ccc2c(c1)N(Cc1ccccc1)C(=O)c1ccccc1S2(=O)=O)N1CCC(Cc2ccccc2)CC1 0.856%
O=C(CCn1c(=O)c2sccc2n(Cc2ccc(F)cc2)c1=O)NCc1ccc2c(c1)OCO2 13.4%
CCOc1cccc(CC(=O)N2CCc3c([nH]c4ccccc34)C2c2ccc(OC)cc2)c1OCC (stereo unspecified) 4.11%
O=C(NCCCc1ccccc1)c1ccc2c(c1)sc1nc(-c3ccc(F)cc3)cn12 -1.38%
CCCCN1C(=O)c2[nH]nc(-c3ccccc3O)c2C1c1cccc(OCc2ccccc2)c1 (stereo unspecified) 1.42%
COC(=O)c1ccccc1NC(=O)C(Cc1ccccc1)N1Cc2ccccc2C1=O (stereo unspecified) 4.06%
Cc1ccccc1NC(=O)c1cc2c([nH]c1=O)CC(C)(C)CC2=O 19%
Cc1cccc(NC(c2cccc(F)c2)c2ccc3ccc(C)nc3c2O)n1 (stereo unspecified) 1.58%
O=C(Nc1ccc(Br)cc1)c1cc2nc(-c3ccccc3)cc(-c3ccccc3)n2n1 3.76%
COc1ccc(N2CCN(C3=NS(=O)(=O)C(c4cccc(Br)c4)=C3C)CC2)cc1 -0.541%
O=C(NC1CC(=O)N(c2ccc(F)cc2)C1)c1ccc(S(=O)(=O)N2CCCC2)cc1 (stereo unspecified) 1.57%
COc1ccc(S(=O)(=O)N2CCOCC2)cc1NC(=O)Cc1c(F)cccc1Cl -0.855%
CN(CC(=O)Nc1ccc(F)c(F)c1F)C(=O)Cn1cnc2c1c(=O)n(C)c(=O)n2C 9.55%
CCC(Sc1nc2n[nH]c(C)c2c(=N)n1-c1ccccc1Cl)C(=O)N(CC)CC (stereo unspecified) 3.81%
CCCNc1ncnc2c1c(-c1ccccc1)cn2-c1ccc(OCC)cc1 4.06%
COc1cccc(-n2c(=O)c3c(C)c(C(=O)N(C)C)sc3n(Cc3cccc(C)c3)c2=O)c1 2.04%
COc1cc(Cl)c(NC(=O)C(NS(=O)(=O)c2cccs2)C(C)C)c(OC)c1 (stereo unspecified) -2.63%
COc1ccc2oc(-c3ccc(C)c(NC(=O)c4sc5ccccc5c4Cl)c3)nc2c1 2.29%
Cc1ccc(-c2nn(CCC(=O)Nc3ccc(OC(F)(F)F)cc3)c(=O)c3ccccc23)cc1 6.25%
CCOc1ccc(CCNC(=O)CN(c2ccc(C)cc2)S(=O)(=O)N(C)C)cc1OCC 2%
COC(=O)c1ccccc1NC(=O)c1ccc(COc2ccccc2Cl)o1 2.52%
CC(C)(C)OC(=O)N1CCC(c2c(C(=O)N3CCN(c4cccc(Cl)c4)CC3)cnn2-c2cccc(Cl)c2)CC1 2.09%
COc1ccc(Cn2ccnc2SCC(=O)NCc2ccco2)cc1 2.97%
CC(C)(C)c1ccc(C(=O)NCC(c2ccco2)S(=O)(=O)c2ccc(F)cc2)cc1 (stereo unspecified) 1.03%
CCCCOc1ccc(CNC(=O)c2ccc3c(c2)N(C)C(=O)C2CCCCN32)cc1 (stereo unspecified) -0.99%
COc1ccc(-c2nc3c(c(SCC(=O)Nc4ccc(C(=O)O)cc4)n2)Cc2ccccc2O3)cc1 21.7%
CCOc1ccc(C(=O)Nc2ccc3nc4c(c(Nc5ccccc5OC)c3c2)CCCC4)cc1 -0.31%
CCOC(=O)c1c(NC(=O)COc2cc(C)ccc2C(C)C)sc(C)c1C 2.49%
COc1cccc(CNC(=O)Cn2c(=O)c3cccn3c3ccc(F)cc32)c1OC 2.2%
O=C(Cn1c(=O)n(-c2ccc(F)cc2)c(=O)c2sccc21)Nc1cccc(C(F)(F)F)c1 0.102%
Cc1cc(C)cc(NC(=O)Cn2nc(N3CCN(c4ccccc4)CC3)ccc2=O)c1 0.0868%
CC1=C(c2ccc(F)cc2)S(=O)(=O)N=C1N1CCC(C(=O)NCCc2ccccc2C)CC1 2.67%
CCOc1ccccc1NC(=O)Cn1c(=O)n(Cc2ccccc2)c(=O)c2c(C)c(C(=O)N(C)C)sc21 2.17%
CCOc1ccc2oc(=O)cc(CN3CCN(C(=O)c4ccc(F)cc4)CC3)c2c1 1.02%
O=C(c1ccc(C(F)(F)F)cc1)N1CCC(c2nc(-c3ccc(S(=O)(=O)N4CCCC4)cc3)no2)CC1 -4.31%
Cc1nn(Cc2ccc(F)cc2)c(C)c1NC(=O)c1cc(CC(C)C)on1 -1.08%
COc1cccc(C2C(C(=O)Nc3ccc(C)cc3C)=C(C)Nc3c(C(=O)Nc4ccccc4)cnn32)c1 (stereo unspecified) -1.61%
COc1ccc(C)cc1N(C)C(=O)c1c(C)oc2ncnc(N3CCOCC3)c12 -3.68%
CCN(C(=O)c1sc2cc(OC)ccc2c1Cl)c1ccccc1 1.04%
COc1ccc(S(=O)(=O)Nc2cc3c(C(=O)OC(C)C)c(C)oc3c3ccccc23)cc1 1.2%
Cc1c(-c2nsc(NC(=O)c3cccc(Cl)c3)n2)nnn1-c1ccccc1C(F)(F)F -0.886%
CCCCN1CC(c2nc3ccccc3n2CCCCOc2ccc(C)cc2C)CC1=O (stereo unspecified) -4.27%
COc1cccc(C(=O)N(Cc2cccc(Cl)c2)Cc2ccco2)c1 1.03%
C=Cc1ccc(Cn2c(C(=O)O)c(CNC3CCCC3)c3ccc(C)cc32)cc1 0.0544%
Cc1ccc2nc3c(cc(C(=O)NC4CCCCC4)c(=N)n3C(C)C)c(=O)n2c1 5.26%
Cc1ccc(Cl)cc1N(C)C(=O)C1CCCN(c2ncnc3onc(-c4ccc(F)cc4)c23)C1 (stereo unspecified) 0.553%
COc1ccc(-n2c(SCC(N)=O)nc3c(oc4ccccc43)c2=O)cc1 0.504%
CC(C)(C)c1ccc(OCC(=O)N2CCC(c3nc4ccccc4s3)CC2)cc1 -0.849%
COc1ccc(S(=O)(=O)N2CCOCC2)cc1NC(=O)CSc1cc(C)ccc1C -2%
O=C(NCCc1ccccc1)c1cnc2sc(N3CCCC3)nn2c1=O 8.9%
COc1ccc2c(c1)CCc1c(C(=O)Nc3cc(C)ccc3O)noc1-2 -4.18%

Potency, active:
COc1ccc(S(=O)(=O)N2CCOCC2)cc1NC(=O)CSc1ncnc2ccccc12 15.8 µM
Cn1c(=O)c2c(ncn2CC(=O)N/N=C/c2cn[nH]c2-c2ccc(F)cc2)n(C)c1=O 14.1 µM
